Source: PubChem BioAssay
Calls of active or inactive are those of the source.

How the values were obtained:
[1] = small molecules captured by biotinylated probe aFSTL3 – biochemical, small-molecule microarray, fluorescence 635/667, stem cell growth factor project, primary screen (AID 1064); conditions: higher = more signal;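 further: measures binding of the biotinylated anti-FSTL3 antibody to printed compounds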
[2] = binders from COS7 lysate, DM2A8 probe, primary screen, torsin A project, cell lysate, small-molecule microarray, fluorescence 635/667 (AID 1065); conditions: higher = more signal, COS7 lysate expressing mutant human TOR1A
[3] = small molecules captured by biotinylated probe aFGF2 – biochemical, small-molecule microarray, fluorescence 635/667, stem cell growth factor project, primary screen (AID 1067); conditions: higher = more signal;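 further: measures binding of biotinylated aFGF2 protein to printed compounds on slides; z-score merges feature fluorescence and signal-to-noise across triplicate slides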
[4] = small molecules captured by biotinylated probe aFGF10 – biochemical, small-molecule microarray, fluorescence 635/667, stem cell growth factor project, primary screen (AID 1071); conditions: higher = more signal;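 further: score merges 667 nm spot intensity and signal to noise from triplicate slides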
[5] = target: Neurogenic locus notch homolog protein 2 (Homo sapiens) (UniProt Q04721); assay: small molecules binding Notch2 protein – biochemical, small-molecule microarray, 635 nm fluorescence, stem cell growth factors, primary screen (AID 1073); conditions: higher = more signal
Chain of Neurogenic locus notch homolog protein 2 (Homo sapiens) (Q04721 whole entry, looked up, canonical isoform): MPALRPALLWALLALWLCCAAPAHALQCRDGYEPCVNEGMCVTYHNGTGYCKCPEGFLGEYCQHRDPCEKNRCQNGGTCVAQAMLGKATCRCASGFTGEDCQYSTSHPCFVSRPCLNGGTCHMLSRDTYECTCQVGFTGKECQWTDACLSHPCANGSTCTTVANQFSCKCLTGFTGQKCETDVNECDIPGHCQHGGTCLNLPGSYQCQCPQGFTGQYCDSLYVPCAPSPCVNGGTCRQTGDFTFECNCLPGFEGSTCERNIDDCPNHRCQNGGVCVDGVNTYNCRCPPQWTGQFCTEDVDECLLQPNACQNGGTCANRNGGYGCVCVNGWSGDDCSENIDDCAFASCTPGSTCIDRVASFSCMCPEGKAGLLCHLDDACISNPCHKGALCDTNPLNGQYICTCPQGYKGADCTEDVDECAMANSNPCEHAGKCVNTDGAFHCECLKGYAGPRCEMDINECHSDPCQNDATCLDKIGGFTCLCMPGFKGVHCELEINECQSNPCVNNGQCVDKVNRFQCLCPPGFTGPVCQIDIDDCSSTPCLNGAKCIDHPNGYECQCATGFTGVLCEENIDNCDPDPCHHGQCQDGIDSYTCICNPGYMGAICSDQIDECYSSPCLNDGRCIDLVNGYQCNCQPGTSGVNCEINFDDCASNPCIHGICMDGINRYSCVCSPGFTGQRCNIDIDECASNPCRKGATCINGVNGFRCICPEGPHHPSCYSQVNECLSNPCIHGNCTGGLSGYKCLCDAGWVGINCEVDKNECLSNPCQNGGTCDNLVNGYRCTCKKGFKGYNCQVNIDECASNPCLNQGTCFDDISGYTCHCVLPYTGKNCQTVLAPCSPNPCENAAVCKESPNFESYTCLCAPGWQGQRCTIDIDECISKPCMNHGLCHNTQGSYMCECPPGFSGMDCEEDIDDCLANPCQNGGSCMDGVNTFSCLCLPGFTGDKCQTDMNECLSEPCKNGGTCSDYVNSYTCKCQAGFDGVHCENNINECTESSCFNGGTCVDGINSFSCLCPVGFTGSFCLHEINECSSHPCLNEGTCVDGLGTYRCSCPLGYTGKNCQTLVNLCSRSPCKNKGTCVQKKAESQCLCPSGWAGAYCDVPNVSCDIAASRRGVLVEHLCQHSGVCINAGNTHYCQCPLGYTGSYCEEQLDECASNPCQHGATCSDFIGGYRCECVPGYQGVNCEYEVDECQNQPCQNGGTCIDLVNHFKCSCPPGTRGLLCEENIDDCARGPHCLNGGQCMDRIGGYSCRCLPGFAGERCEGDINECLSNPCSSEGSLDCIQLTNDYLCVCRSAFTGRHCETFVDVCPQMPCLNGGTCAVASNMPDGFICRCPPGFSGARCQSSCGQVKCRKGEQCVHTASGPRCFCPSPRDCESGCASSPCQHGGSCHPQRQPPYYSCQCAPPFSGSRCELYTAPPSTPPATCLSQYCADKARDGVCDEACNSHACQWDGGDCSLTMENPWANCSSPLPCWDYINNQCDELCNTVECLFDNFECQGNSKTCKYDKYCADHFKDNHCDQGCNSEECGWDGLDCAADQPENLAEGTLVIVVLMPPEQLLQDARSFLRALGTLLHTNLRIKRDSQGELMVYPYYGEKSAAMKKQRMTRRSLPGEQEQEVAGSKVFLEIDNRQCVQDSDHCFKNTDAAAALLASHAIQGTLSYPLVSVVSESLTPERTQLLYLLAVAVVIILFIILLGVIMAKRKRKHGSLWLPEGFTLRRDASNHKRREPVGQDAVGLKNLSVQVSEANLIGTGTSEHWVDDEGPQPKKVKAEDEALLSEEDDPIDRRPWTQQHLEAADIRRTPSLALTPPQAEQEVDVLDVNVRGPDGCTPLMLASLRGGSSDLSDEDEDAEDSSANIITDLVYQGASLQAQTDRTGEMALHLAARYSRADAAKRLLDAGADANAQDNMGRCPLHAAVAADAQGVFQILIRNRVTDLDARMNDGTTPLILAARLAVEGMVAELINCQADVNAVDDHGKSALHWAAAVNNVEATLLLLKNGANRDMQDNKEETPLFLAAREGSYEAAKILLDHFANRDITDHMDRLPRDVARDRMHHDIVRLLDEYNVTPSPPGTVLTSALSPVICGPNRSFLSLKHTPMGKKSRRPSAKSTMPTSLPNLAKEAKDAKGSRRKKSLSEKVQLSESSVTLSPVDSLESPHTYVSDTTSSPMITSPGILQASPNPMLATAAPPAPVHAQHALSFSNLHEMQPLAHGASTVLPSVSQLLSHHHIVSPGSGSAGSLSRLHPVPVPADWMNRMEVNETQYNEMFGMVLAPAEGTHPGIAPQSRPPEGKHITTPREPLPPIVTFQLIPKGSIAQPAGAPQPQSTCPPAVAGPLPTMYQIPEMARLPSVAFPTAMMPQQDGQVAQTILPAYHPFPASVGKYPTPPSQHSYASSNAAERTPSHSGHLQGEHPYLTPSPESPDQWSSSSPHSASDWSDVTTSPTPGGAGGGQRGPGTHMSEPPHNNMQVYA

[6] = target: Pro-neuregulin-1, membrane-bound isoform (Homo sapiens) (UniProt Q02297); assay: small molecules binding neuregulin-1 protein – biochemical, small-molecule microarray, fluorescence 635/667, psychiatric disease protein project, primary screen (AID 1075); conditions: NRG1 binding, 635 nm fluorescence, higher = more signal;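 further: score combines 667 nm spot fluorescence with signal to noise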
Chain of Pro-neuregulin-1, membrane-bound isoform (Homo sapiens) (Q02297 whole entry, looked up, the tested form may be a part, canonical isoform): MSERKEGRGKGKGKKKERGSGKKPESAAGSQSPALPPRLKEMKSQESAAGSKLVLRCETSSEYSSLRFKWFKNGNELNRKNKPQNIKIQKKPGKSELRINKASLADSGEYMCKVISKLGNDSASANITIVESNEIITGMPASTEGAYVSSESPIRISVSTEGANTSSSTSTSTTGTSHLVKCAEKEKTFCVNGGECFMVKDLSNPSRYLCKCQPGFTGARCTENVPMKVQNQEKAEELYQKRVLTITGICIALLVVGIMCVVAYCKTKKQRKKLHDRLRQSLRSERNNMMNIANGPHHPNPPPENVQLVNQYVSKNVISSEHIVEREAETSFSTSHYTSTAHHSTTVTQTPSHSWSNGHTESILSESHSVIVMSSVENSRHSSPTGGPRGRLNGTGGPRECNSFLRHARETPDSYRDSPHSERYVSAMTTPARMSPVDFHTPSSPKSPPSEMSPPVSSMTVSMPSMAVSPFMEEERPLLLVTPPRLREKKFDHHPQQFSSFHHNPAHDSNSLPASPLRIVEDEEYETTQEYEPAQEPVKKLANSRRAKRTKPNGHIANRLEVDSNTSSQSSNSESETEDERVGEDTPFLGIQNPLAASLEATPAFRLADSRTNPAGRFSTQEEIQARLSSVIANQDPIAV

[7] = test system: Neuregulin-1 EGF-like domain; assay: small molecules binding NRG1 EGF domain – biochemical, small-molecule microarray, 635 nm fluorescence, primary screen (AID 1081); conditions: higher = more signal;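 further: binding of the protein to compounds printed on small-molecule microarray slides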
[8] = FRG1 expression reporter modulators in myotubes – cell-based, C2C12 myotubes, firefly/Renilla luciferase, luminescence, FRG1 inhibition for FSHD, primary screen (AID 1084); conditions: FRG1 promoter luciferase, higher = more signal, called active from +8 up or from −8 down
[9] = small molecules captured by biotinylated probe aFST – biochemical, small-molecule microarray, fluorescence 635/667, stem cell growth factor project, primary screen (AID 1086); conditions: higher = more signal;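 further: score merges 667 nm fluorescence with signal-to-noise of each printed compound spot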
[10] = binders of probe aHhip on microarray, primary screen, stem cell growth factor project, biochemical, small-molecule microarray, fluorescence 635/667 (AID 1087); conditions: higher = more signal;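 further: score merges spot fluorescence at 667nm with spot signal to noise ratio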
[11] = test system: PRMT1 (protein arginine N-methyltransferase 1); assay: small molecules binding arginine methyltransferase PRMT1 – biochemical, small-molecule microarray, 635 nm fluorescence, primary screen (AID 1088); conditions: higher = more signal;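 further: binding of Prmt1 protein to compounds spotted on small-molecule microarray slides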
[12] = growth effects on S. cerevisiae YJM789 – YJM789 clinical isolate, OD600, 24 h, basal, primary screen (AID 1089); conditions: higher = more signal, called active from +8 up or from −8 down;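 further: growth of clinical yeast isolate S. cerevisiae YJM 789 seeded 1000 cells per well; test concentration not given here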
[13] = S. pombe growth modifiers, basal conditions – strain 972, OD600, 24 h, no modulator, primary screen (AID 1090);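 further: basal condition with compound alone and no growth modifier present; test concentration not given here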; conditions: S. pombe 972 growth, higher = more signal, called active from +8 up or from −8 down
[14] = budding yeast growth modifiers under rapamycin – strain BY4716, OD600, 96 h, primary screen (AID 1091); further: test concentration not given here; conditions: S. cerevisiae BY4716 + rapamycin, higher = more signal, called active from +8 up or from −8 down
[15] = target: Torsin-1A-interacting protein 2 (Homo sapiens) (UniProt Q8NFQ8); assay: small molecules binding lysate-expressed LULL1 – cell lysate, human LULL1 lysate, 635/667 nm fluorescence, primary screen (AID 1092); conditions: small-molecule microarray, hLULL1 lysate binding, 635 nm fluorescence; higher = more signal;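 further: probe is lysate of COS7 cells overexpressing human LULL1; score merges per-feature 667 nm fluorescence with signal-to-noise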
Chain of Torsin-1A-interacting protein 2 (Homo sapiens) (Q8NFQ8 whole entry, looked up): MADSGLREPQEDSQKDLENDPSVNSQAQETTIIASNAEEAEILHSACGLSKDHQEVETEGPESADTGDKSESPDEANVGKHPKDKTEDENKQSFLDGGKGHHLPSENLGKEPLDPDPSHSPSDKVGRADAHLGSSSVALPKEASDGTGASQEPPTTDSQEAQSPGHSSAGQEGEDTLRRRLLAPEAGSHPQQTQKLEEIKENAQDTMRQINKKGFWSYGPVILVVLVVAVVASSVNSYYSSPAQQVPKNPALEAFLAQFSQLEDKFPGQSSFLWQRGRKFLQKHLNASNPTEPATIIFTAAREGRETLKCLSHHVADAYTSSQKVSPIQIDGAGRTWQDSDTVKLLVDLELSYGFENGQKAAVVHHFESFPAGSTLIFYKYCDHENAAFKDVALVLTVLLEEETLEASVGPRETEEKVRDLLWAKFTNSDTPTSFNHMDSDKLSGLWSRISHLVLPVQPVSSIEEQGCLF

[16] = optical density change of DRC41 E. coli – strain DRC41, OD650, 24 h, E. coli filamentation project, primary screen (AID 1093);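 further: MC1000 strain lacking acrAB efflux and sulA so SOS filamentation is blocked; test concentration not given here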; conditions: E. coli DRC41 growth, higher = more signal, called active from +8 up or from −8 down
[17] = probe aLefty2 binding to arrayed compounds – biochemical, biotinylated probe, 635/667 nm fluorescence, primary screen (AID 1094); conditions: small-molecule microarray, higher = more signal;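 further: score merges spot fluorescence near 667 nm with spot signal-to-noise ratio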
[18] = test system: Noggin (protein binding on small-molecule microarray); assay: small molecules binding Noggin protein – biochemical, 635/667 nm fluorescence, primary screen (AID 1095); conditions: 635 nm fluorescence, higher = more signal;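 further: score merges 667 nm feature fluorescence with signal to noise over triplicate slides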
[19] = target: Neurogenic locus notch homolog protein 3 (Homo sapiens) (UniProt Q9UM47); assay: small molecules binding NOTCH3 protein – biochemical, 635/667 nm fluorescence, primary screen (AID 1096); conditions: small-molecule microarray, 635 nm fluorescence, higher = more signal
[20] = probe aEGFR binding to arrayed compounds – biochemical, biotinylated probe, 635/667 nm fluorescence, primary screen (AID 1097); conditions: small-molecule microarray, higher = more signal;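 further: probe is a biotinylated anti-EGFR antibody binding compounds printed on slides; score combines fluorescence near 667 nm and signal to noise of each spot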

Structure (SMILES) | composite z-score [1] | composite z-score [2] | composite z-score [3] | composite z-score [4] | composite z-score [5] | composite z-score [6] | composite z-score [7] | z-score [8] | composite z-score [9] | composite z-score [10] | composite z-score [11] | z-score [12] | z-score [13] | z-score [14] | composite z-score [15] | z-score [16] | composite z-score [17] | composite z-score [18] | composite z-score [19] | composite z-score [20]
CC[C@H]1C2=C3C(CC[C@H]4C(OCc5ccc(F)cc5C(F)(F)F)OC[C@](C)([C@@H]34)N(C(=O)OC(C)(C)C)C2)C2COC(=O)OCC21 (stereo not given in full) | 0.0488 | -0.377 | 0.0246 | 0.112 | 1.25 | 1.47 | 0.874 | 1.82 (inactive) | 1.73 | -0.0047 | 0.254 | 0.416 (inactive) | 1.13 (inactive) | 0.896 (inactive) | 3.34 | -1.81 (inactive) | 0.375 | -0.581 | 1.1 | -0.117
Cc1ccc(S[C@]2(C(=O)NC(C)C)CC(=O)N(C3Cc4ccccc4C3)[C@@H]2c2ccc(CO)cc2I)cc1 | 0.125 | -0.869 | -0.216 | -0.667 | -0.853 | 1.06 | 0.381 | -1.85 (inactive) | -0.654 | -0.858 | 0.871 | -0.801 (inactive) | -2.68 (inactive) | -0.0369 (inactive) | 3.32 | 0.733 (inactive) | -0.0131 | -0.0975 | -0.505 | -0.37
C=CC[C@H](OC(=O)Nc1ccc(OC)cc1)c1ccc(O)c2ccccc12 | -0.471 | 0.38 | -0.0894 | 0.517 | 1.28 | 0.473 | 0.933 | 6.36 (inactive) | 0.0069 | 0.176 | 1.33 | -23.9 (active) | -19.5 (active) | -1.21 (inactive) | 2.08 | 0.364 (inactive) | 0.054 | 0.578 | 1.06 | -0.0509
C=C(CCCC)/C(=C/C[C@@H](OC(C)=O)c1ccc(CO)o1)c1cc(C(=O)OC)ccc1OC | -0.557 | 0.273 | -0.0985 | 0.866 | 0.621 | 1.01 | 1.28 | -0.129 (inactive) | 0.435 | 0.0826 | 1.57 | 0.562 (inactive) | -0.911 (inactive) | 0.28 (inactive) | 2.75 | -0.12 (inactive) | -0.134 | 1.44 | 1.06 | 0.021
CCOC(=O)C[C@H]1[C@H](OC(=O)c2ccc(-c3ccccc3)cc2)[C@@H](NC(=O)C2CCCCC2)c2cc(OCCCO)ccc2N1C(=O)c1ccccc1 | -0.539 | 0.338 | -0.0344 | 0.303 | 0.425 | 0.397 | 0.337 | -0.298 (inactive) | 0.345 | 0.103 | 0.5 | 0.285 (inactive) | 0.881 (inactive) | 1.29 (inactive) | 1.44 | -0.964 (inactive) | -0.13 | 0.714 | 0.855 | -0.113
O=C1O[C@@H](c2ccccc2)[C@@H](c2ccccc2)N2[C@@H](c3ccccc3OCCO)[C@]3(C(=O)Nc4ccc(C#CCCO)cc43)[C@@H](C(=O)Nc3nc4ccccc4s3)[C@H]12 | -0.0348 | 0.74 | -0.0165 | 1.07 | 1.36 | 1.5 | 1.3 | -2.4 (inactive) | 0.73 | 0.28 | 1.55 | 1.49 (inactive) | -0.487 (inactive) | 3.2 (inactive) | 2.64 | 1.59 (inactive) | 0.259 | 0.448 | 1.05 | 0.131
C=CCC(OC(C)=O)[C@@H]1[C@@H](N(Cc2cc3ccccc3o2)C(=O)Cc2ccc(F)cc2)c2cc(OCCCO)ccc2N1C(=O)c1ccc2ccccc2n1 (stereo not given in full) | -0.0583 | 0.337 | -0.0695 | 0.0991 | -0.0518 | -0.137 | -0.275 | -0.591 (inactive) | 0.0407 | 0.0881 | -0.22 | -0.271 (inactive) | -0.448 (inactive) | -0.258 (inactive) | -0.136 | -0.494 (inactive) | 0.055 | -0.145 | -0.814 | -0.0573
O=C1O[C@@H](c2ccccc2)[C@@H](c2ccccc2)N2[C@@H](c3ccc(O)cc3)[C@]3(C(=O)Nc4ccccc43)[C@@H](C(=O)Nc3nc4ccccc4s3)[C@H]12 | 0.0072 | 0.155 | -0.0206 | 0.43 | -0.434 | 1.28 | 1.15 | -2.37 (inactive) | 0.642 | 0.0373 | 1.51 | 0.813 (inactive) | 0.849 (inactive) | 1.4 (inactive) | 2.77 | -0.0768 (inactive) | -0.15 | 0.797 | 0.881 | -0.132
C=CCNC(=O)[C@H]1[C@@H]2C(=O)O[C@@H](c3ccccc3)[C@@H](c3ccccc3)N2[C@@H](c2ccccc2OCCO)[C@]12C(=O)N(C(=O)OCCOC)c1ccc(C#CC3=CCCCC3)cc12 | 1.13 | 0.698 | 0.032 | 0.44 | 1.5 | 0.791 | 1.33 | -1.89 (inactive) | 0.877 | -0.0022 | 1.55 | 1.85 (inactive) | -1.02 (inactive) | 4.29 (inactive) | 2.38 | 1.23 (inactive) | 0.304 | 0.843 | 1.05 | 0.34
COC(=O)C(CC#Cc1ccc2c(c1)[C@]1(C(=O)N2)[C@H](C(=O)O)[C@H]2C(=O)O[C@H](c3ccccc3)[C@H](c3ccccc3)N2[C@@H]1c1ccccc1OCCO)C(=O)OC | 0.232 | 0.63 | 0.0762 | 1.12 | 0.866 | 1.27 | 1.21 | 0.483 (inactive) | 0.451 | 0.275 | 1.54 | 1.93 (inactive) | 0.324 (inactive) | -1.17 (inactive) | 3.04 | -0.972 (inactive) | 0.396 | 1.27 | 1.15 | 0.103
